From PubChem BioAssay AID1979 (Broad Institute, 2009) come the findings set out here.

Structures are written as SMILES. Out of some 300,000 compounds screened, about 1,700 (0.57%) were called active. Not shown: some 2% with an inconclusive outcome.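 How the source made its calls: active means growth inhibition above about 58% in most replicates (limit read from the data, passing the limit was not always enough); inconclusive means exactly half the replicates above a set limit; inactive means most replicates below a set limit.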 The list comes from a sample in which actives are over-represented; it also holds similar structures and randomly drawn compounds.

The assay in a line: Candida growth reduction under fluconazole – CaCi-2 strain, Alamar Blue fluorescence, primary screen (AID 1979).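 Further: all wells also contain fluconazole at 8 µg/ml as a sub-toxic cotreatment; 0% = median of DMSO wells and 100% = median of geldanamycin control wells.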 To be noted: C. albicans CaCi-2 (fluconazole-resistant clinical isolate) + fluconazole, 48 h, stronger effect = higher value, concentration not given here. A general note: Resazurin is reduced to fluorescent resorufin, in cell work by metabolically active cells.
For the compound `O=C(NCCN1CCOCC1)Nc1cccc(Cl)c1`, the growth inhibition was 10.7% (inactive).

Consider `N[C@@H](Cc1ccccc1)C(=O)N1CCC(C(=O)NCC(=O)Nc2ccc(F)cc2)CC1`, for which the growth inhibition is -10.4% (inactive).

`O=C(CN(C(=O)c1csnn1)c1cccc(Cl)c1)NC1CCCC1`: the growth inhibition is 9.33% (inactive).

For `Cc1cccc(N(Cc2ccccc2)C(=O)c2cc(S(=O)(=O)N3CCOCC3)ccc2F)c1`, the growth inhibition is -1.4% (inactive).

For the compound `Cc1ccc(-c2cc(C(=O)NC3CCN(Cc4ccccc4)CC3)c3ccccc3n2)cc1`, the growth inhibition is 2.43% (inactive).

As to `COc1ccc(OC)c(NC(=O)c2ccc3c(c2)C(=O)N(c2ccc(OC(C)=O)cc2)C3=O)c1`, the growth inhibition was 0.417% (inactive).

`Cc1nnsc1C(=O)Nc1cccc(Cl)c1C`: the growth inhibition was -1.12% (inactive).

For `CN(C)CCNC(=O)c1[nH]nc2c1CCc1ccccc1-2`, the growth inhibition was -8.27% (inactive).

As to `O=C(OCCOCn1cc(Br)c(=O)[nH]c1=O)c1ccccc1`, the growth inhibition was -9.14% (inactive).

As to `Cc1ccc(-c2nnn(CC(=O)N(CCO)C(C(=O)NC(C)(C)C)c3ccncc3)n2)cc1` (configuration not stated), the growth inhibition is -7.13% (inactive).

Take `CCOc1ccc(CCNC(=O)COC(=O)CCS(=O)(=O)c2ccc(C)cc2)cc1OCC`: the growth inhibition is -6.92% (inactive).

With `O=S(=O)(NCCS(=O)(=O)N1CCN(c2ccccc2)CC1)c1ccc(F)cc1`, the growth inhibition was 0.355% (inactive).

`Cc1ccc(CC(=O)N(C)CC(=O)N(CC(C)C)c2c(N)n(CC(C)C)c(=O)[nH]c2=O)cc1C`: the growth inhibition was 1.58% (inactive).

On to `COc1ccc(C)cc1Nc1nc(-c2c(C)[nH]c3ccccc23)cs1`, for which the growth inhibition was 0.619% (inactive).

Regarding `Cc1c(Cl)c([N+](=O)[O-])nn1Cc1ccc(C(=O)N/N=C\c2cc(Cl)ccc2O)o1`, the growth inhibition is 112% (active).

Take `Cc1nn(-c2ccccc2)c(C)c1NC(=O)COC(=O)c1cc(Cl)ccc1O`: the growth inhibition was -3.39% (inactive).

`COc1cnn(-c2ccc([N+](=O)[O-])cc2)c(=O)c1Cl`: the growth inhibition was -11.1% (inactive).

`CCOc1ccc(NC(=O)COc2ccc(C(=O)N3CCC(C(N)=O)CC3)cc2OC)cc1`: the growth inhibition is -4.97% (inactive).

Take `Cc1cccnc1NC(=O)Cn1c(=O)oc2ccccc21`: the growth inhibition was -0.441% (inactive).

As to `O=C(Nc1nc(-c2ccco2)c(-c2ccco2)s1)c1ccco1`, the growth inhibition was -0.652% (inactive).

As for `Cc1ccc(C)c(NC(=O)COC(=O)Cn2c(C)csc2=O)c1`, the growth inhibition was -4.71% (inactive).

Take `CC(CN1CCC(n2nccc2NC(=O)C2CCCC2)CC1)c1ccccc1` (configuration not stated): the growth inhibition was -5.12% (inactive).

Take `Oc1ccc(/C=N/Nc2ccc(C(F)(F)F)cn2)cc1O`: the growth inhibition is -7.01% (inactive).

As for `Oc1ccc(Br)cc1/C=N/Nc1ccccn1`, the growth inhibition is 106% (active).

As for `COc1cc2cc(C(=O)N/N=C/c3cccc(OC)c3OC)[nH]c2cc1OC`, the growth inhibition is 0.698% (inactive).

Turning to `Cc1noc(C)c1COc1ccccc1C(=O)N(C)CC(=O)Nc1cccc(F)c1`, the growth inhibition is 3.18% (inactive).

Consider `Cc1cc(NC(=O)C(C)SCC(=O)Nc2ccccc2N2CCCCC2)no1` (configuration not stated), for which the growth inhibition was 1.22% (inactive).

In the case of `CCOc1cc(N2CCOCC2)c(OCC)cc1NC(=O)COc1cccc2cccnc12`, the growth inhibition was 101% (active).

Regarding `CC[n+]1cc(C)ccc1/C=C/c1ccc(N(C)C)cc1`, the growth inhibition was 79.2% (active).

Regarding `COc1ccc(OC)c(NC(=O)CSc2nc(-c3ccccc3)cc(=O)[nH]2)c1`, the growth inhibition was 55% (inactive).

Regarding `Cc1c(CCO)sc[n+]1CC(=O)OC12CC3CC(CC(C3)C1)C2`, the growth inhibition is -19.8% (inactive).

Turning to `CC(OC(=O)CCC(=O)c1ccccc1)C(=O)Nc1ccc(F)cc1` (configuration not stated), the growth inhibition was -2.1% (inactive).

`O=C(NNC(=S)NCc1ccco1)C(c1ccccc1)c1ccccc1`: the growth inhibition was 15.6% (inactive).

For the compound `COc1ccccc1OCc1ccc(C(=O)NC(C)c2ccccc2)o1` (configuration not stated), the growth inhibition was -11.7% (inactive).

For `Cc1cccc(N(C(=O)Cn2nnc(-c3ccc(C)o3)n2)C(C(=O)NC2CCCC2)c2ccncc2)c1` (configuration not stated), the growth inhibition was 9.19% (inactive).

As to `COc1ccc(C(=O)NC(=S)NNC(=O)CCc2ccccc2)cc1`, the growth inhibition is 114% (active).

On to `COc1ccccc1C(=O)NC(=O)COC(=O)c1ccco1`, for which the growth inhibition was 8.59% (inactive).

In the case of `O=C(Nc1nnc(C2COc3ccccc3O2)o1)c1ccc(F)cc1` (configuration not stated), the growth inhibition is 85.8% (active).

Turning to `NC(=O)COc1ccc2c3c(c(=O)oc2c1)CCCCC3`, the growth inhibition is 122% (active).

As for `CN(C(=O)COC(=O)CNC(=O)C12CC3CC(CC(C3)C1)C2)c1ccccc1`, the growth inhibition was -17.2% (inactive).

Consider `Oc1ccccc1/C=N/n1c(-c2cccs2)n[nH]c1=S`, for which the growth inhibition is -0.357% (inactive).

Consider `COc1ccc(C(=O)C2CCCN(Cc3cccn3-c3ccccn3)C2)c(C)c1` (configuration not stated), for which the growth inhibition was 110% (active).

On to `CCc1ccc(S(=O)(=O)N/N=C\c2ccc([N+](=O)[O-])o2)cc1`, for which the growth inhibition is 13.3% (inactive).

`CC(C)NC(=S)N1CCN(C(c2ccccc2)c2ccccc2)CC1`: the growth inhibition was 11.5% (inactive).

As to `Cc1cccc(C(=O)N2CCc3c([nH]c4ccccc34)C2CC(C)C)n1` (configuration not stated), the growth inhibition is 12.9% (inactive).

On to `CS(=O)(=O)c1ccc(Cl)c(NC(=O)COC(=O)c2cccc(S(=O)(=O)N3CCCC3)c2)c1`, for which the growth inhibition is -1.03% (inactive).

Turning to `O=C(Nc1cc(Cl)ccc1N1CCOCC1)c1ccc(N2CCCC2=O)cc1`, the growth inhibition was 4% (inactive).

With `CCN(CC(=O)Nc1cccc(S(=O)(=O)N2CCCCC2)c1)Cc1ccccc1`, the growth inhibition is -0.00245% (inactive).

In the case of `COC(=O)Cc1cc(=O)n(-c2nc3ccccc3s2)[nH]1`, the growth inhibition is 93.5% (active).

Turning to `O=C(NCCN1CCOCC1)c1cc(-c2cccs2)nc2ccccc12`, the growth inhibition was -3.11% (inactive).

For the compound `O=C(Nc1ccc(OC(F)(F)F)cc1)c1ccc2c(c1)no[n+]2[O-]`, the growth inhibition was -3.65% (inactive).

On to `Cc1ccc(NC(=O)c2sc3nc(N)c(C#N)cc3c2N)cc1`, for which the growth inhibition was 88.6% (active).

With `Cc1ccc(-n2c(SCC(=O)N3c4ccccc4Sc4ccccc43)nnc2-c2ccncc2)cc1`, the growth inhibition was -22.2% (inactive).

In the case of `CCN(CC)CCCN=Cc1c(O)n(-c2ccc(C)cc2)c(=O)c2ccccc12`, the growth inhibition is -8.89% (inactive).

With `O=C(NC(Cc1ccccc1)C(=O)N1CCCC(C(F)(F)F)C1)c1ccccc1` (configuration not stated), the growth inhibition was 1.33% (inactive).

`Oc1ccc(N=Nc2nccs2)c(O)c1`: the growth inhibition was 85.9% (active).

Turning to `Oc1ccc2ccccc2c1N=Nc1nccs1`, the growth inhibition was 0.433% (inactive).
